Molecules are shown by their SMILES. In all, about 370,000 compounds went through this assay and about 2,300 (0.62%) were called active. This is one part of a sample in which actives are shown more often than they occur.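 How the source made its calls: active means inhibition above a per-campaign cutoff equal to the mean of compounds falling between control-based bounds plus 3 SD (cut at about 20% in these data); inactive means the rest.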

Sequence of Disintegrin and metalloproteinase domain-containing protein 10 (Homo sapiens) (O14672 214-748 limits assumed): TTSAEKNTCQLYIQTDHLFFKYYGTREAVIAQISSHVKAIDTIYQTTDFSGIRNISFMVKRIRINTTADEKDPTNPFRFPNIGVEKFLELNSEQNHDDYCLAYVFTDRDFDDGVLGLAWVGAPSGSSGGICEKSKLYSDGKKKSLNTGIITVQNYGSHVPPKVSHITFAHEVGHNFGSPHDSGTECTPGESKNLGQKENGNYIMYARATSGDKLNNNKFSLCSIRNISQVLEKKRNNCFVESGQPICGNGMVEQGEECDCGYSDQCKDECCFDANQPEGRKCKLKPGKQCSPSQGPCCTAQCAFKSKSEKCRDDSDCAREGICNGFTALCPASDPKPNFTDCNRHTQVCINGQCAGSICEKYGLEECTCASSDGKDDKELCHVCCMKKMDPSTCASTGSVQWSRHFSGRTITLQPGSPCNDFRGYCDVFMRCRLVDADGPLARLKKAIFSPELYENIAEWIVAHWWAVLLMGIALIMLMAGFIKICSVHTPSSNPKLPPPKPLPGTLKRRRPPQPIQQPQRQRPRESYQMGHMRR

The test has as its target Disintegrin and metalloproteinase domain-containing protein 10 (Homo sapiens) (UniProt O14672). The experiment in a line: blockers of ADAM10 peptide cleavage – biochemical, QFRET, HTS, primary screen (AID 720582).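 Further: 0% = DMSO wells while the 100% control is not disclosed.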 The settings on record: recombinant ADAM10, EDANS/DABCYL FRET peptide cleavage, 3 h; at 7 µM; stronger effect = higher value.
Consider `CCCCCN1CCCCC(NC(=O)C(C)CCC)C1=O` (stereo unspecified), for which the inhibition – broadly, the drop in the measured response relative to a control, in per cent – is -6.07% (inactive).

As to `O=C(OCc1ccc(-c2ccccc2)cc1)c1cccc(O)c1`, the inhibition is 23.1% (active).

For `Cc1cccc(CCNS(=O)(=O)c2ccc(S(=O)(=O)NC3CCCC3)cc2)c1`, the inhibition is 27.1% (active).

Consider `COC(=O)C1CN(CC(C)C)CCS(=O)(=O)N1Cc1ccc(C)cc1` (stereo unspecified), for which the inhibition was -14.6% (inactive).

Consider `Cc1cc(C)cc(NC(=O)CSCc2cnn(-c3ccccc3)c2-n2cccc2)c1`, for which the inhibition is 20.7% (active).

For `COc1cccc(NC(=O)C2c3cc(OC)c(OC)cc3C(=O)N(C)C2c2cccnc2)c1` (stereo unspecified), the inhibition is -5.09% (inactive).

As for `COc1cccc(CC2(CO)CCCN(Cc3ccc(OC(F)F)cc3)C2)c1` (stereo unspecified), the inhibition was 19.9% (active).

Consider `COC1=C[C@H](C(=O)NCCNC(C)=O)[C@H](C)[C@@H](c2ccccc2)CC1=O`, for which the inhibition was 4.85% (inactive).

Consider `CCN1C(=O)C(CC(=O)Nc2cc(C)ccc2C)SC1=Nc1ccc(S(N)(=O)=O)cc1` (stereo unspecified), for which the inhibition is 3.57% (inactive).

`c1coc(CCNc2ncnc3ccc(-c4ccc5c(c4)OCO5)cc23)c1`: the inhibition is -144% (inactive).

On to `CCOc1ccc(N(CC(=O)Nc2c(C)n(C)n(-c3ccccc3)c2=O)S(=O)(=O)c2ccc(Cl)s2)cc1`, for which the inhibition is 7.29% (inactive).

As to `Cn1nc(C(F)(F)F)c(C(=O)Nc2cccc(C(F)(F)F)c2)c1SCc1ccc(Cl)cc1`, the inhibition was 43.5% (active).

As to `COC(=O)[C@]12C[C@H](CC(=O)NCc3ccccc3)C(=O)N(CCc3ccc(OC)c(OC)c3)C1=C[C@H](C(C)(C)C)O[C@@H]2C`, the inhibition is 10.1% (inactive).

Consider `O=C(NNC(=O)c1cccc(S(=O)(=O)Nc2ccc(Cl)cc2)c1)c1ccc(=O)[nH]c1`, for which the inhibition is 2.04% (inactive).

In the case of `Cc1ccccc1NC(=O)C1CCN(c2ncccn2)CC1`, the inhibition was -49.2% (inactive).

On to `Cc1ccc(/C=N/NC(=O)CSc2nc3ccccc3o2)cc1`, for which the inhibition was 22.1% (active).

For the molecule `COc1ccnc(C(=O)N2CCC(Oc3cccnc3)CC2)c1`, the inhibition is 1.62% (inactive).

Take `Cc1ccccc1CN1CCCCC(NC(=O)c2cccc(C#N)c2)C1=O` (stereo unspecified): the inhibition was -1.06% (inactive).

`Cc1ccc(CC2(C)C(=O)Nc3ccc(OC(F)(F)F)cc32)cc1` (stereo unspecified): the inhibition is 5.38% (inactive).

In the case of `CC(NC(=O)COc1ccccc1)C(=O)NC1=NCCS1` (stereo unspecified), the inhibition was -1.01% (inactive).

`O=C(CSC1=NCCS1)Nc1nc(-c2ccccc2)cs1`: the inhibition was 20.3% (active).

As to `CCOc1ccc(-n2c(SCC(=O)Nc3cc(C)c(NC(=O)c4ccccc4)cc3OC)nnc2-c2cccc(Cl)c2)cc1`, the inhibition was 8.65% (inactive).

With `Cn1c(Cc2cccs2)nnc1SCC(=O)Nc1ccccc1`, the inhibition was -5.09% (inactive).

As to `COc1ccc(Cl)cc1NC(=O)c1cccc(N2C(=O)C3CC=CCC3C2=O)c1` (stereo unspecified), the inhibition is 3.57% (inactive).

In the case of `COc1cc(NC(=O)COC(=O)c2cnc(C)cn2)c(C)cc1[N+](=O)[O-]`, the inhibition is 2.74% (inactive).

In the case of `COc1cc(C2CC(=O)N3CN(Cc4ccccc4)CSC3=C2C#N)ccc1OCc1ccccc1` (stereo unspecified), the inhibition was 27.5% (active).

With `CCOC(=O)[C@]12CCCCC/C=C\1N(Cc1ccc(OC)cc1)C(=O)[C@H]2CC(=O)N1CCOCC1`, the inhibition was 3.26% (inactive).

For `COc1cccc(NC(=O)C/C(C)=N/NC(=O)C2CCCCC2)c1`, the inhibition is 15.3% (inactive).

Take `Cc1[nH]c2ccccc2c1C(=O)CN1CC(C)CC(C)C1` (stereo unspecified): the inhibition was -6.1% (inactive).

On to `O=C(COC(=O)CCc1nc2ccccc2c(=O)[nH]1)Nc1ccc(N2CCOCC2)cc1`, for which the inhibition is 0.32% (inactive).

Regarding `CCCC(=O)Nc1cccc(NC(=S)NC(=O)C(C)Oc2ccc(Cl)cc2Cl)c1` (stereo unspecified), the inhibition is 6.41% (inactive).

In the case of `CC(=O)Nc1ccc(NC(=O)CSCc2cnn(-c3ccccc3)c2-n2cccc2)cc1`, the inhibition was -1.8% (inactive).

On to `Cc1cccc([C@@H]2[C@@H]3C(=O)N(Cc4ccccc4)C(=O)[C@@H]3[C@]3(Cc4ccc(Cl)cc4)C(=O)N(c4cccc(Cl)c4)C(=O)N23)c1`, for which the inhibition was -4.37% (inactive).

Regarding `C=CCOc1ccc(/C=N/n2cncn2)cc1OC`, the inhibition is -13.5% (inactive).

In the case of `COc1ccc(-c2cc(-c3nnc(SCc4ccc([N+](=O)[O-])cc4)n3N)[nH]n2)cc1`, the inhibition was 0.29% (inactive).

Take `Cc1ccccc1CS(=O)(=O)Cc1ccc(C(=O)Nc2ccc(Cl)cc2)o1`: the inhibition was -29% (inactive).

In the case of `C[C@H](C(=O)N(C)c1ccccc1)[C@@H](O)c1ccc2ccccc2c1`, the inhibition is -0.77% (inactive).

For the molecule `C[C@@H]1NC(=O)[C@@]2(C)[C@@H](c3ccccc3)[C@H]3COc4ccccc4[C@@H]3N2C1=O`, the inhibition is -7.53% (inactive).

Regarding `COC(=O)[C@H](C(C)C)N1CCc2nnn(Cc3ccc(C)cc3)c2-c2ccccc2S1(=O)=O`, the inhibition is 5.83% (inactive).

As for `Cc1cc(=O)[nH]c(SCC(=O)Nc2ccc(Cl)cc2C)n1`, the inhibition was -0.31% (inactive).

Regarding `CCCCC(=O)N[C@@H]1CC[C@@]23CCCN2C(=O)CCC[C@H]3[C@H]1C`, the inhibition is -8.02% (inactive).

`O=S1(=O)c2c(cccc2N2CCSCC2)Oc2ccccc2CN1Cc1cn(Cc2ccc(F)cc2)nn1`: the inhibition is -1.57% (inactive).

As for `CC(C)C(=O)Nc1cccc(NC(=S)NC(=O)C(c2ccccc2)c2ccccc2)c1`, the inhibition is 21.2% (active).

Regarding `CNC(=O)c1[nH]cnc1C(=O)N[C@@H](CC(C)C)C(=O)OC(C)(C)C`, the inhibition was 1.72% (inactive).

In the case of `O=C(NCCNc1ccc([N+](=O)[O-])cc1)c1cccc2c(Br)cccc12`, the inhibition was -54.2% (inactive).

In the case of `CCn1c(=O)n2n(c1=O)[C@@]1(C=C3CCCC[C@H]32)N=C(NC(=O)c2ccccc2)N(Cc2ccccc2)[C@H]1Cc1ccccc1`, the inhibition is 9.57% (inactive).

As for `C=CC[C@@H](CC(=O)N[C@H](CO)Cc1ccccc1)C(=O)N[C@@H](COC(=O)[C@@H](CC=C)Cc1ccc(F)cc1)Cc1c[nH]c2ccccc12`, the inhibition is 0.04% (inactive).

For `O=C(NC(Cc1c[nH]c2ccccc12)C(=O)N/N=C/c1ccc(Br)cc1)c1cccs1` (stereo unspecified), the inhibition was 28.1% (active).

For `Cc1cc(C(=O)NN=C/C=C/c2ccco2)n[nH]1`, the inhibition was -13.7% (inactive).

On to `COc1ccc(OCCn2ccnc2C)cc1`, for which the inhibition is 3.1% (inactive).

Take `COC(=O)[C@]12C[C@H](CC(=O)NCCc3ccccc3OC)C(=O)N(Cc3ccco3)C1=C[C@H](C(C)C)O[C@@H]2C1CC1`: the inhibition is -2.42% (inactive).

As to `COCCCNC(=S)N1CCN(c2nc(-c3cccc(OC)c3)cs2)CC1`, the inhibition is 9.71% (inactive).

With `Cc1ccc(O)c(-c2cc(C(=O)NCc3ccccc3)[nH]n2)c1`, the inhibition is 12.6% (inactive).

For the molecule `COc1ccc(C(=O)OCCN(C)C2CN(Cc3cn(Cc4cccc(C)c4)nn3)S(=O)(=O)C2)cc1OC` (stereo unspecified), the inhibition is 2.95% (inactive).

Take `N/C(Cc1ccc([N+](=O)[O-])cc1)=N\OC(=O)COc1ccc2ccccc2c1`: the inhibition is 29.3% (active).

For the molecule `COc1ccc(-n2c(SCC(=O)Nc3ccc4cn[nH]c4c3)nnc2-c2cccnc2)cc1`, the inhibition is 3.52% (inactive).

Regarding `CC(=O)Nc1ccc(OC[C@@H](O)CN2CCC(C(O)(c3ccccc3)c3ccccc3)CC2)cc1`, the inhibition was 4.68% (inactive).

On to `COc1ccc(C(=O)NN2C(=O)C3C(c4ccccc4)C=CC(c4ccccc4)C3C2=O)cc1` (stereo unspecified), for which the inhibition is 24.9% (active).

Consider `N/C(Cc1ccc([N+](=O)[O-])cc1)=N\OC(=O)C1CCCCC1`, for which the inhibition is -1.46% (inactive).

Turning to `COc1cccc(/C=C2\CC3(OC(C)=O)CCCN2C3)c1` (stereo unspecified), the inhibition was 3.53% (inactive).

With `CCN1C(=O)[C@H]2[C@@H](c3ccc(C)cc3)N3C(=O)N(c4cccc(Br)c4)C(=O)[C@@]3(CC)[C@H]2C1=O`, the inhibition is 4.57% (inactive).

For `COC(=O)[C@H](C(C)C)N(CCCc1cn(Cc2ccccc2)nn1)S(=O)(=O)c1ccc(F)cc1Br`, the inhibition was 2.42% (inactive).

On to `COc1cc(/C=N/n2c(C)n[nH]c2=S)ccc1OCc1ccccc1`, for which the inhibition was 20.3% (active).

Consider `Cc1ccc(S(=O)(=O)N2CCN(C(=O)COC(=O)c3c(C)cc(C)cc3C)CC2)c(C)c1`, for which the inhibition was 23.9% (active).

Turning to `COc1cccc(CSc2nnc(-c3cccnc3)n2Cc2ccccc2)c1`, the inhibition is -11.6% (inactive).

With `COc1cccc(CNC(=O)C2CCCN(c3nc4ccccc4o3)C2)c1OC` (stereo unspecified), the inhibition was 2.5% (inactive).

On to `O=C(NCc1ccccc1)c1onc(CSc2ccncc2)c1C(=O)NCc1ccccc1`, for which the inhibition is 6.67% (inactive).

In the case of `Cc1cc(C)nc(NC(=S)N2CCN(c3ccc(C(F)(F)F)cn3)CC2)c1`, the inhibition was -0.75% (inactive).

Take `CC(CCN1CCC(C(O)(c2ccccc2)c2ccccc2)CC1)Oc1ccc(Cl)cc1` (stereo unspecified): the inhibition is 6% (inactive).

Take `Cc1ccc(N(CC(=O)Nc2cc(C)cc(C)c2)S(=O)(=O)c2cccc3nonc23)cc1`: the inhibition is 14.3% (inactive).

In the case of `CCCCNC(=O)C[C@@H]1C(=O)N(CCc2ccc(Cl)cc2)C2=CCCC[C@]21C(=O)OCC`, the inhibition is 1.59% (inactive).

These data come from PubChem BioAssay AID720582 (The Scripps Research Institute Molecular Screening Center, 2013).
